# Measured values as given in the supplement of paper PMC8728848.
# The full list was thinned out, with the strongest signals kept by preference.
# B1: Neuropilin-1 (Rattus norvegicus), Q9QWJ9 (protein)
# chain: MERGLPLLCATLALALALAGAFRSDKCGGTIKIENPGYLTSPGYPHSYHPSEKCEWLIQAPEPYQRIMINFNPHFDLEDRDCKYDYVEVIDGENEGGRLWGKFCGKIAPSPVVSSGPFLFIKFVSDYETHGAGFSIRYEIFKRGPECSQNYTAPTGVIKSPGFPEKYPNSLECTYIIFAPKMSEIILEFESFDLEQDSNPPGGVFCRYDRLEIWDGFPEVGPHIGRYCGQKTPGRIRSSSGILSMVFYTDSAIAKEGFSANYSVLQSSISEDFKCMEALGMESGEIHSDQITASSQYGTNWSVERSRLNYPENGWTPGEDSYREWIQVDLGLLRFVTAVGTQGAISKETKKKYYVKTYRVDISSNGEDWITLKEGNKAIIFQGNTNPTDVVFGVFPKPLITRFVRIKPASWETGISMRFEVYGCKITDYPCSGMLGMVSGLISDSQITASNQGDRNWMPENIRLVTSRTGWALPPSPHPYINEWLQVDLGDEKIVRGVIIQGGKHRENKVFMRKFKIAYSNNGSDWKMIMDDSKRKAKSFEGNNNYDTPELRAFTPLSTRFIRIYPERATHSGLGLRMELLGCEVEVPTAGPTTPNGNPVDECDDDQANCHSGTGDDFQLTGGTTVLATEKPTIIDSTIQSEFPTYGFNCEFGWGSHKTFCHWEHDSHAQLRWRVLTSKTGPIQDHTGDGNFIYSQADENQKGKVARLVSPVVYSQSSAHCMTFWYHMSGSHVGTLRVKLHYQKPEEYDQLVWMVVGHQGDHWKEGRVLLHKSLKLYQVIFEGEIGKGNLGGIAVDDISINNHIPQEDCAKPTDLDKKNTEIKIDETGSTPGYEEGKGDKNISRKPGNVLKTLDPILITIIAMSALGVLLGAVCGVVLYCACWHNGMSERNLSALENYNFELVDGVKLKKDKLNPQSNYSEA
# What was measured:
# Assay in all cases: glycan array binding signal (z-score within array); higher = stronger binding
# Details in all cases: glycan notation: IUPAC condensed, linker removed
# [1] = biological target: Fuc(a1-2)Gal(b1-4)GlcNAc(b1-2)Man(a1-3)[Fuc(a1-2)Gal(b1-4)GlcNAc(b1-2)Man(a1-6)]Man(b1-4)GlcNAc(b1-4)GlcNAc
# Summary of the method: (§1)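 Negative Z-scores can be read as non-binding. The Z-score is calculated within each array and then averaged across arrays of one protein sequence at different concentrations or buffers and across linkers. Arrays, 3228 in all, were curated from the Consortium for Functional Glycomics database and kept only where the protein sequence was available.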
# [2] = biological target: Fuc(a1-2)Gal(b1-4)[Fuc(a1-3)]GlcNAc(b1-2)Man(a1-3)[Fuc(a1-2)Gal(b1-4)[Fuc(a1-3)]GlcNAc(b1-2)Man(a1-6)]Man(b1-4)GlcNAc(b1-4)GlcNAc
# Summary of the method: as §1
# Fuc(a1-2)[Gal(a1-3)]Gal = biological target: Fuc(a1-2)[Gal(a1-3)]Gal
# Summary of the method: as §1
# [3] = biological target: Fuc(a1-2)[Gal(a1-3)]Gal(b1-4)GlcNAc(b1-2)Man(a1-3)[Fuc(a1-2)[Gal(a1-3)]Gal(b1-4)GlcNAc(b1-2)Man(a1-6)]Man(b1-4)GlcNAc(b1-4)GlcNAc
# Summary of the method: as §1
# [4] = biological target: Fuc(a1-2)[GalNAc(a1-3)]Gal(b1-4)GlcNAc(b1-2)Man(a1-3)[GalNAc(a1-3)[Fuc(a1-2)]Gal(b1-4)GlcNAc(b1-2)Man(a1-6)]Man(b1-4)GlcNAc(b1-4)GlcNAc
# Summary of the method: as §1
# [5] = biological target: Fuc(a1-2)[GalNAc(a1-3)]Gal(b1-4)GlcNAc(b1-3)Gal(b1-4)GlcNAc
# Summary of the method: as §1
# [6] = biological target: Fuc(a1-3)[Gal(b1-4)]GlcNAc(b1-2)Man(a1-6)[Gal(b1-4)GlcNAc(b1-2)Man(a1-3)]Man(b1-4)GlcNAc(b1-4)GlcNAc
# Summary of the method: as §1
# [7] = biological target: Fuc(a1-3)[Gal(b1-4)]GlcNAc6S
# Summary of the method: as §1
# [8] = biological target: Fuc(a1-3)[Gal3S(b1-4)]GlcNAc
# Summary of the method: as §1
# [9] = biological target: Gal(a1-3)Gal(b1-4)[Fuc(a1-3)]GlcNAc(b1-2)Man(a1-3)[Gal(a1-3)Gal(b1-4)[Fuc(a1-3)]GlcNAc(b1-2)Man(a1-6)]Man(b1-4)GlcNAc(b1-4)GlcNAc
# Summary of the method: as §1
# Gal(a1-4)Gal(b1-4)GlcNAc = biological target: Gal(a1-4)Gal(b1-4)GlcNAc
# Summary of the method: as §1
# Gal(b1-2)Gal = biological target: Gal(b1-2)Gal
# Summary of the method: as §1
# [10] = biological target: Gal(b1-3)GlcNAc(b1-2)Man(a1-3)[Gal(b1-3)GlcNAc(b1-2)Man(a1-6)]Man(b1-4)GlcNAc(b1-4)GlcNAc
# Summary of the method: as §1
# [11] = biological target: Gal(b1-3)[Neu5Ac(b2-6)]GalNAc
# Summary of the method: as §1
# [12] = biological target: Gal(b1-4)GalNAc(a1-3)[Fuc(a1-2)]Gal(b1-4)GlcNAc
# Summary of the method: as §1
# GlcA(b1-6)Gal = biological target: GlcA(b1-6)Gal
# Summary of the method: as §1
# [13] = biological target: GlcNAc(a1-4)Gal(b1-4)GlcNAc(b1-3)Gal(b1-4)[Fuc(a1-3)]GlcNAc(b1-3)Gal(b1-4)[Fuc(a1-3)]GlcNAc
# Summary of the method: as §1
# [14] = biological target: Neu5Ac(a2-3)Gal(b1-3)GalNAc
# Summary of the method: as §1
# [15] = biological target: Neu5Ac(a2-3)Gal(b1-3)GalNAc6S
# Summary of the method: as §1
# [16] = biological target: Neu5Ac(a2-3)Gal(b1-3)GlcNAc
# Summary of the method: as §1
# [17] = biological target: Neu5Ac(a2-3)Gal(b1-3)GlcNAc6S
# Summary of the method: as §1
# [18] = biological target: Neu5Ac(a2-3)Gal(b1-3)[Fuc(a1-4)]GlcNAc(b1-3)Gal(b1-4)[Fuc(a1-3)]GlcNAc
# Summary of the method: as §1
# [19] = biological target: Neu5Ac(a2-3)Gal(b1-4)GlcNAc(b1-3)Gal(b1-4)GlcNAc(b1-3)Gal(b1-4)GlcNAc
# Summary of the method: as §1
# [20] = biological target: Neu5Ac(a2-3)Gal(b1-4)[Fuc(a1-3)]GlcNAc(b1-6)[Gal(b1-3)]GalNAc
# Summary of the method: as §1
# [21] = biological target: Neu5Ac(a2-3)Gal(b1-4)[Fuc(a1-3)]GlcNAc(b1-6)[Neu5Ac(a2-3)Gal(b1-3)]GalNAc
# Summary of the method: as §1
# Neu5Ac(a2-3)GalNAc = biological target: Neu5Ac(a2-3)GalNAc
# Summary of the method: as §1
# [22] = biological target: Neu5Ac(a2-6)Gal(b1-4)GlcNAc(b1-2)Man(a1-3)Man(b1-4)GlcNAc(b1-4)GlcNAc
# Summary of the method: as §1
# [23] = biological target: Neu5Ac(a2-6)Gal(b1-4)GlcNAc6S
# Summary of the method: as §1
# [24] = biological target: Neu5Ac(b2-6)Gal(b1-4)GlcNAc
# Summary of the method: as §1
# Neu5Gc(a2-3)Gal(b1-4)Glc = biological target: Neu5Gc(a2-3)Gal(b1-4)Glc
# Summary of the method: as §1
binder,measurement,setting,value
B1,glycan array binding signal (z-score),[1],7.46
same,glycan array binding signal (z-score),[2],2.97
same,glycan array binding signal (z-score),Fuc(a1-2)[Gal(a1-3)]Gal,-0.352
same,glycan array binding signal (z-score),[3],7.21
same,glycan array binding signal (z-score),[4],5.38
same,glycan array binding signal (z-score),[5],-0.035
same,glycan array binding signal (z-score),[6],-0.363
same,glycan array binding signal (z-score),[7],0.233
same,glycan array binding signal (z-score),[8],-0.201
same,glycan array binding signal (z-score),[9],4.58
same,glycan array binding signal (z-score),Gal(a1-4)Gal(b1-4)GlcNAc,-0.229
same,glycan array binding signal (z-score),Gal(b1-2)Gal,-0.273
same,glycan array binding signal (z-score),[10],-0.258
same,glycan array binding signal (z-score),[11],-0.235
same,glycan array binding signal (z-score),[12],0.018
same,glycan array binding signal (z-score),GlcA(b1-6)Gal,-0.148
same,glycan array binding signal (z-score),[13],2.61
same,glycan array binding signal (z-score),[14],-0.323
same,glycan array binding signal (z-score),[15],-0.301
same,glycan array binding signal (z-score),[16],-0.274
same,glycan array binding signal (z-score),[17],-0.371
same,glycan array binding signal (z-score),[18],0.102
same,glycan array binding signal (z-score),[19],-0.331
same,glycan array binding signal (z-score),[20],8.12
same,glycan array binding signal (z-score),[21],4.25
same,glycan array binding signal (z-score),Neu5Ac(a2-3)GalNAc,-0.28
same,glycan array binding signal (z-score),[22],-0.309
same,glycan array binding signal (z-score),[23],-0.311
same,glycan array binding signal (z-score),[24],-0.253
same,glycan array binding signal (z-score),Neu5Gc(a2-3)Gal(b1-4)Glc,-0.189
